PubChem BioAssay AID598 (SRMLSC, 2007)
Hit rate of the full screen: of about 85,000 compounds, about 5,100 (6%) were called active. The sample holds actives, similar compounds and a random draw of the others, so the mix is not that of the screen.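 The calls were made as follows: active = viability at or below 40%; inactive = viability above 40%.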

assay: H69AR cell viability reduction – human, 86K library, primary screen (AID 598); details: H69AR lung tumor viability, ATP luminescence, 72 h; at 10 µM; active compounds read low;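 also: multidrug resistant small cell line overexpressing MRP-1 efflux transporter; 100% = mean luminescence of untreated control wells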

| SMILES | viability |
| --- | --- |
| O=C(Cc1c(O)c2ccccc2[nH]c1=O)NCc1ccccc1 | 101% (inactive) |
| CN(c1nc2ccccc2n2c(-c3ccco3)nnc12)S(=O)(=O)c1ccccc1 | 96.1% (inactive) |
| Cc1[nH]n(-c2cccc(Cl)c2)c(=O)c1/C=N/n1c(C)nc2ccccc2c1=O | 29.1% (active) |
| CCn1c2ccccc2c2cc(NC(=S)N3CCOCC3)ccc21 | 20.1% (active) |
| Cn1c(=O)c2c(nc(N3CCCCCC3)n2CC(=O)c2ccc(Br)cc2)n(C)c1=O | 46.8% (inactive) |
| COc1ccc(CCNS(=O)(=O)c2ccc(Cl)s2)cc1OC | 93% (inactive) |
| Cc1nn(C)c(C)c1S(=O)(=O)N1CCc2ccccc21 | 95.6% (inactive) |
| COc1cccc(-c2nn(C)c3sc(C(=O)N4CCN(c5ccccc5)CC4)cc23)c1 | 70.9% (inactive) |
| O=C(Nc1ccc(Cl)cc1)c1cc2nc(C3CC3)cc(C(F)(F)F)n2n1 | 79.5% (inactive) |
| O=C(NCc1ccccc1)[C@@H]1CSC2c3ccccc3C(=O)N21 (stereo not given in full) | 78.5% (inactive) |
| COc1ccc(OC)c(NC(=O)CN2CCN(C(=O)c3ccco3)CC2)c1 | 73.5% (inactive) |
| O=C(NCc1ccc(Cl)c(Cl)c1)c1cccnc1 | 94.2% (inactive) |
| CCOc1ccccc1NC(=O)c1cccnc1 | 87.4% (inactive) |
| O=C(NCCC1=CCCCC1)C1CCN(Cc2cnn(-c3ccccc3)c2-n2cccc2)CC1 | 26% (active) |
| Cc1nnc(SCC(=O)NCc2cccs2)[nH]c1=O | 91.8% (inactive) |
| FC(F)(F)c1cc(-c2ccco2)nc(NCc2ccc(Cl)cc2)n1 | 101% (inactive) |
| Cc1cc(C)cc(N(CC(=O)Nc2c(C)n(C)n(-c3ccccc3)c2=O)S(C)(=O)=O)c1 | 93.1% (inactive) |
| CCOc1ccc(Cn2nnc(C(=O)Nc3ccc(OC)cc3OC)c2N)cc1 | 76.9% (inactive) |
| Cc1cc(C(=O)OCC(=O)NCc2ccco2)c(C)n1-c1ccccc1 | 29.6% (active) |
| Cc1cc(=O)oc2ccc(OCC(=O)O)cc12 | 97.4% (inactive) |

| SMILES | viability |
| --- | --- |
| COc1cccc(NC(=O)CN2CCN(c3nc(-c4cccc(OC)c4)cs3)CC2)c1 | 93.2% (inactive) |
| Cc1ccc(SCC(=O)Nc2ncc(C)s2)cc1 | 94.5% (inactive) |
| Cc1cccc(C)c1NC(=O)CSc1nnc(-c2ccccc2)n1Cc1ccc2c(c1)OCO2 | 72.2% (inactive) |
| CCOC(=O)C1=C(O)CSC1=Nc1cccc(Cl)c1 | 91.2% (inactive) |
| Cc1ccc(S(=O)(=O)N2CCN(S(=O)(=O)N3CCOCC3)CC2)cc1 | 93.1% (inactive) |
| O=C(Cn1c(-c2cscn2)nc2ccccc21)Nc1ccc(Cl)cc1 | 72.9% (inactive) |
| COc1ccc(NC(=O)CC2COc3ccccc3O2)c(OC)c1 (stereo not given) | 105% (inactive) |
| CN(C)CCSc1nc(N)c2c3c(sc2n1)COC(C)(C)C3 | 91.2% (inactive) |
| COc1ccc(OC)c(-n2nnnc2SCC(=O)Nc2cc(C)ccc2OC)c1 | 75.6% (inactive) |
| CC1CCc2c(nc3ncnn3c2Nc2ccc(OC(F)(F)F)cc2)C1 (stereo not given) | 69.4% (inactive) |
| CCSc1nnc(NC(=O)c2ccc(C)cc2)s1 | 103% (inactive) |
| CC(=O)Nc1ccc(OCC(O)CN2CCN(c3ccccc3Cl)CC2)cc1 (stereo not given) | 100% (inactive) |
| COc1ccc2oc(C)c(NC(C)=O)c2c1 | 97.4% (inactive) |
| CCCCc1nnc(NC(=O)CSc2nc(C)cc(=O)[nH]2)s1 | 92.2% (inactive) |
| Cc1cccc(N2CCN(C(=O)C3CCN(S(=O)(=O)c4cnc[nH]4)CC3)CC2)c1C | 93.6% (inactive) |
| COn1c(=O)c(=O)n(OC)c2ccccc21 | 97.1% (inactive) |
| O=C(Nc1ccccc1-c1nnn(CC(=O)N2CCCc3ccccc32)n1)c1cccc(Cl)c1 | 102% (inactive) |
| CCOC(=O)C1CCN(C(=O)Nc2ccc(Cl)cc2)CC1 | 101% (inactive) |
| CCC(C)NC(=O)c1ccccc1NC(=O)c1ccccc1N(C)S(C)(=O)=O (stereo not given) | 108% (inactive) |
| CCN(CC)CCn1c2ccc(Cl)cc2c2nc(C)sc21 | 20.6% (active) |

| SMILES | viability |
| --- | --- |
| CC1=CC(C)(C)Nc2ccc(OC(=O)CN3C(=O)C4CCCCC4C3=O)cc21 (stereo not given) | 0.5% (active) |
| O=C(NCc1cccnc1)Nc1ccccc1F | 98.8% (inactive) |
| Cc1cc(-n2nc(C)cc2C)n2nc(C)c(-c3ccccc3)c2n1 | 68.4% (inactive) |
| COc1ccccc1NC(=O)C1CCCN(c2cc(C)nc3ncnn23)C1 (stereo not given) | 85.4% (inactive) |
| CCOC(=O)c1cc2cc(-c3c(C(=O)OCC)oc4cc(O)cc(O)c4c3=O)ccc2o1 | 16.6% (active) |
| O=C1CSC(c2cccc(F)c2)N1c1ccc(O)cc1 (stereo not given) | 101% (inactive) |
| CC1(C)Cc2c(C#N)c(SCc3nc4ccccc4[nH]3)nc(N3CCOCC3)c2CO1 | 37.1% (active) |
| Cc1ccc(NC(=O)CCN2CCc3ccccc3C2)cc1 | 79.4% (inactive) |
| CCN(CC(=O)NCc1cccs1)c1nnnn1-c1ccccc1 | 14% (active) |
| CCn1c(SCC(=O)Nc2nc(C)cs2)nnc1C(C)NC(=O)c1ccccc1 (stereo not given) | 88.1% (inactive) |
| Brc1ccc(-c2nnc(-c3ccccc3)o2)o1 | 90% (inactive) |
| CCN1CCCC1Cn1cnc2c([nH]c3cc(OC)ccc32)c1=O (stereo not given) | 79.9% (inactive) |
| CCCCCN1CC(O)=C(c2nc(-c3ccc(Cl)cc3)cs2)C1=N | 99% (inactive) |
| COCc1nc2ccccc2n1Cc1ccccc1Br | 98.2% (inactive) |
| O=C(NCCCN1CCCCC1)c1ccc2c(c1)NC(=O)C(N1CCOCC1)S2 (stereo not given) | 98.8% (inactive) |
| Cc1ccc(C)c(NC2=NCC(=O)N2c2ccc3c(c2)OCCO3)c1 | 100% (inactive) |
| CCN(CC)C(=O)CSc1nc2ccccc2o1 | 91.7% (inactive) |
| COC(=O)Nc1ncc(CN2CCCCC2)s1 | 92.5% (inactive) |
| CCn1c(=O)c(=O)n(CC)c2cc(S(=O)(=O)N3CCc4ccccc43)ccc21 | 27.2% (active) |
| CCOc1ccccc1Oc1cn[nH]c1-c1ccc(OC)cc1O | 16.2% (active) |
